The term AC50 denotes the concentration giving half of the maximal activity seen.

Results filed as inconclusive are left out. The source made the active and inactive calls. The calls were made as follows, unless noted: active = hit-call score of the fitted dose curve at least 0.9, where 1 is the maximum; inactive = score below 0.9.

From PubChem BioAssay (EPA / NIEHS) come the findings set out here.

Assay [1] can be described thus: ATG_GAL4_TRANS: Attagene TRANS-FACTORIAL HepG2 Assay for GAL4 (Internal Marker) (AID 2282976; active = hit-call score of the fitted dose curve at least 0.9, where 1 is the maximum). The conditions noted are these: HepG2 Attagene TRANS GAL4 internal marker reporter. The procedure, abridged:
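Background-control readout: GAL4-UAS reporter transcript in transiently transfected HepG2 cells after 24 h compound exposure. Measured by RT-PCR, 6-FAM primer extension, HpaI digest and capillary electrophoresis; gain-of-signal fit versus DMSO.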

Assay [2] has as its target Glucocorticoid receptor (Homo sapiens) (UniProt P04150). Kind of assay: ATG_GR_TRANS: Attagene TRANS-FACTORIAL HepG2 Assay for human Glucocorticoid Receptor (GR) (AID 2282978; active = hit-call score of the fitted dose curve at least 0.9, where 1 is the maximum;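 also: activators score as hits since higher reporter transcript over DMSO is fitted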). The conditions noted are these: HepG2 Attagene TRANS GR reporter, mRNA transcription. In short, it runs like this: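 Transiently transfected HepG2 cells express chimeric NR-GAL4 proteins acting on GAL4-UAS reporter units. Compounds are applied for 24 h. mRNA induction over DMSO is measured by capillary electrophoresis.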

A short description of assay [3]: ATG_M_06_TRANS: Attagene TRANS-FACTORIAL HepG2 Assay for M06 Transcription Factor (Internal Marker) (AID 2282983; active = hit-call score of the fitted dose curve at least 0.9, where 1 is the maximum;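 also: reporter transcript level by RT-PCR then capillary electrophoresis fluorescence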). The conditions noted are these: HepG2 Attagene TRANS M06 internal marker reporter. The procedure, abridged:
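HepG2 cells transiently transfected with GAL4-UAS multiple reporter units, dosed 24 h. Reporter RNA reverse-transcribed, PCR-amplified, 6-FAM-labeled, HpaI-digested and quantified by capillary electrophoresis; this internal-marker signal fitted upward relative to DMSO.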

Assay [4] addresses Nuclear receptor subfamily 4 group A member 2 (Homo sapiens) (UniProt P43354). Kind of assay: ATG_NURR1_TRANS: Attagene TRANS-FACTORIAL HepG2 Assay for human Nuclear Receptor Related Protein 1 (NURR1) (AID 2282985; active = hit-call score of the fitted dose curve at least 0.9, where 1 is the maximum). The conditions noted are these: HepG2 Attagene TRANS reporter, mRNA readout. The procedure, abridged:
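HepG2 cells transiently transfected with NURR1-Gal4 chimera and GAL4-UAS reporter units; after 24 hr compound exposure, reporter mRNA quantified by RT-PCR and capillary electrophoresis; gain of signal fitted against DMSO.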

Assay [5] deals with Transcriptional activator Myb (Homo sapiens) (UniProt P10242). Kind of assay: ATG_Myb_CIS: Attagene CIS-FACTORIAL HepG2 Assay for human Myeloblastosis (Myb) Proto-Oncogene Transcription Factor (AID 2282986). The conditions noted are these: HepG2 Attagene CIS-FACTORIAL Myb reporter transcription; actives raise or lower the signal. The procedure, abridged:
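Using HepG2 liver cells bearing transiently transfected cis-promoter reporter constructs, the assay measures induction or loss of reporter mRNA after 24 hours of dosing. Detection used fluorescently labeled RT-PCR products separated by capillary electrophoresis.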

Assay [6] deals with Nuclear respiratory factor 1 (Homo sapiens) (UniProt Q16656). Kind of assay: ATG_NRF1_CIS: Attagene CIS-FACTORIAL HepG2 Assay for human Nuclear Respiratory Factor 1 (NRF1) Orphan Gene (AID 2282987). The conditions noted are these: HepG2 NRF1 cis-element reporter, Attagene multiplex; actives raise or lower the signal. The procedure, abridged:
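Reporter mRNA induction or loss in HepG2 cells after 24 h dosing; cis-regulated reporter constructs report endogenous transcription-factor activity. Quantified by RT-PCR/capillary electrophoresis fluorescence, DMSO-referenced.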

Assay [7] in a line: ATG_NFI_CIS: Attagene CIS-FACTORIAL HepG2 Assay for human Nuclear Factor I (NFI) (AID 2282989). The conditions noted are these: HepG2 cis-regulatory reporter, NFI response element transcription; actives raise or lower the signal. The procedure, abridged: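 Cells: human liver HepG2, transiently transfected with promoter-regulated reporter transcription units. Exposure 24 h. Detection: fluorescent RT-PCR products separated by capillary electrophoresis, normalised to DMSO negative control.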

A short description of assay [8]: ATG_NF_kB_CIS: Attagene CIS-FACTORIAL HepG2 Assay for human Nuclear Factor Kappa B (NF-kB) (AID 2282991). The conditions noted are these: HepG2 Attagene cis-factorial NF-kB reporter mRNA; actives raise or lower the signal. In short, it runs like this: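 DMSO served as negative control and baseline for bidirectional curve fitting. Transiently transfected HepG2 cells were dosed for 24 h, then reporter transcripts were measured by RT-PCR with capillary electrophoresis detection.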

The nature of assay [9]: ATG_NRF2_ARE_CIS: Attagene CIS-FACTORIAL HepG2 Assay for human Nuclear Factor Erythroid 2 Related Factor 2 (NFR2) response to Antioxidant Response Elements (ARE) (AID 2282992).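 As to AC50: reporter mRNA level measured by RT-PCR and capillary electrophoresis fluorescence.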 The conditions noted are these: HepG2 Attagene ARE/NRF2 reporter, transcription factor activity; actives raise or lower the signal. The procedure, abridged: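 HepG2 cells transiently transfected with multiplexed cis-regulated reporter transcription units measure endogenous transcription factor activity. Reporter mRNA at 24 h is quantified by RT-PCR, fluorescent labelling and capillary electrophoresis, with bidirectional fitting relative to DMSO.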

The nature of assay [10]: ATG_Oct_MLP_CIS: Attagene CIS-FACTORIAL HepG2 Assay for human Octamer-Binding Transcription Factor (Oct) (AID 2282993). The conditions noted are these: HepG2 Attagene cis-factorial Oct reporter, mRNA; actives raise or lower the signal. The procedure, abridged: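 HepG2, transient MRTU transfection, cis promoter elements; 24 h dosing; RT-PCR/CE fluorescence read-out of reporter mRNA; fit both directions vs DMSO.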

Assay [11] has as its target Cellular tumor antigen p53 (Homo sapiens) (UniProt P04637). Kind of assay: ATG_p53_CIS: Attagene CIS-FACTORIAL HepG2 Assay for human p53 Transcription Factor (AID 2282994). The conditions noted are these: HepG2 p53 cis-element reporter, Attagene mRNA; actives raise or lower the signal. In short, it runs like this:
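HepG2 cells transiently transfected with multiplexed cis-regulated reporter transcription units read endogenous TF activity. After 24 h compound exposure, reporter mRNA was quantified by RT-PCR, fluorescent labelling, HpaI digestion and capillary electrophoresis; bidirectional fits versus DMSO baseline.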

Assay [12] in a line: BSK_3C_TissueFactor: BioMAP Diversity Plus: 3C Assay for Tissue Factor Biomarker Activity (AID 2282997). The conditions noted are these: BioMAP 3C HUVEC, tissue factor biomarker readout; actives raise or lower the signal. In short, it runs like this: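 HUVEC were treated 24 h, then surface tissue factor measured by ELISA and fitted bidirectionally against DMSO. Parallel SRB total-protein staining assessed overt cytotoxicity at the same time point.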

The nature of assay [13]: BSK_3C_uPAR: BioMAP Diversity Plus: 3C Assay for Urokinase-type plasminogen activator receptor (uPAR) Biomarker Activity (AID 2282998). The conditions noted are these: BioMAP 3C HUVEC, uPAR biomarker ELISA; actives raise or lower the signal. The procedure, abridged:
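A multiplexed primary-cell system built on human umbilical vein endothelium was used, with chemical present for 24 h before reading. Cell-surface uPAR was detected by ELISA; signal change in either direction counted against DMSO.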
(In general: ELISA stands for enzyme-linked immunosorbent assay.)

The target of assay [14] is Bile acid receptor (Homo sapiens) (UniProt Q96RI1). Kind of assay: ATG_FXR_TRANS: Attagene TRANS-FACTORIAL HepG2 Assay for Farnesoid X Receptor (FXR) (AID 2282979; active = hit-call score of the fitted dose curve at least 0.9, where 1 is the maximum;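 also: hits raise reporter mRNA above DMSO so AC50 marks FXR activation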). The conditions noted are these: HepG2 Attagene TRANS FXR-GAL4 reporter transcription. In short, it runs like this:
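HepG2 cells were transiently transfected with GAL4-UAS reporters driven by chimeric NR-Gal4 proteins and dosed for 24 h. Reporter mRNA was quantified by RT-PCR, fluorescent labelling, HpaI digestion and capillary electrophoresis, with gain of signal scored versus DMSO.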

The target of assay [15] is Oxysterols receptor LXR-beta (Homo sapiens) (UniProt P55055). As to the kind of experiment: ATG_LXRb_TRANS: Attagene TRANS-FACTORIAL HepG2 Assay for human Liver X Receptor beta (LXRb) (AID 2282981; active = hit-call score of the fitted dose curve at least 0.9, where 1 is the maximum). The conditions noted are these: HepG2 Attagene TRANS GAL4-LXRb reporter, mRNA. In short, it runs like this: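 HepG2 cells transiently transfected with GAL4-UAS reporter units for chimeric NR-Gal4 proteins, dosed for 24 h. Reporter transcripts measured by RT-PCR and capillary electrophoresis; gain-of-signal fitting relative to DMSO.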
Sequence of Oxysterols receptor LXR-beta (Homo sapiens) (P55055 whole entry, looked up, the tested form may be a part): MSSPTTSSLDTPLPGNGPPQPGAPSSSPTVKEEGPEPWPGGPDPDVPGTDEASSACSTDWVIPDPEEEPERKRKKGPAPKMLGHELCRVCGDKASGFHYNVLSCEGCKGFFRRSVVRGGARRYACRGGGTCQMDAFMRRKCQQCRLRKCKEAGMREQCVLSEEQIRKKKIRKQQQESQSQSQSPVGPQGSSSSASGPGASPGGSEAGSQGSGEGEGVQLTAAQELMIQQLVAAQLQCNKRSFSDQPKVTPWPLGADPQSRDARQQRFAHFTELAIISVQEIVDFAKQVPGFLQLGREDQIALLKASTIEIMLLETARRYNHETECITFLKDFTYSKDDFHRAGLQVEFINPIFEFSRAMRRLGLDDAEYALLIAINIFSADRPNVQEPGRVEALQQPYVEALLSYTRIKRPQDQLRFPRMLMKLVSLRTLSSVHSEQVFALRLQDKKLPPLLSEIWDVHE

The target in assay [16] is Hepatocyte nuclear factor 4-alpha (Homo sapiens) (UniProt P41235). Kind of assay: ATG_HNF4a_TRANS: Attagene TRANS-FACTORIAL HepG2 Assay for human Hepatocyte Nuclear Factor 4 alpha (HNF4a) (AID 2282982; active = hit-call score of the fitted dose curve at least 0.9, where 1 is the maximum). The conditions noted are these: HepG2 HNF4a transactivation reporter, mRNA readout. In short, it runs like this: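 HepG2 cells transiently transfected with HNF4a-Gal4 chimera and GAL4-UAS reporter units, dosed for 24 h. Reporter mRNA measured by RT-PCR, fluorescent primer extension and capillary electrophoresis; gain-of-signal fitted relative to DMSO.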
Sequence of Hepatocyte nuclear factor 4-alpha (Homo sapiens) (P41235 whole entry, looked up, the tested form may be a part): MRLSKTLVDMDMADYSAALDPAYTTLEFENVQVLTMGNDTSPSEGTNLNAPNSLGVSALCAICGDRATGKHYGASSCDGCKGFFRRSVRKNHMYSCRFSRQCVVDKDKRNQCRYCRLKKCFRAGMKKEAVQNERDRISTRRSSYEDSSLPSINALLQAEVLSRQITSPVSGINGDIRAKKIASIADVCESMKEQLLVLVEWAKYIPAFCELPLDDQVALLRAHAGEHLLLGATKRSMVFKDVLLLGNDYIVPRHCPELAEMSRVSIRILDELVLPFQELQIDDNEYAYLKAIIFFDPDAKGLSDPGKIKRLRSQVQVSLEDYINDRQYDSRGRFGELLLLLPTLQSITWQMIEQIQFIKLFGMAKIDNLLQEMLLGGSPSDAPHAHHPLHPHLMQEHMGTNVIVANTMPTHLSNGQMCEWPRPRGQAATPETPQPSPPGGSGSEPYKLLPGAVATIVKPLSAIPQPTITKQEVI

A short description of assay [17]: ATG_M_32_TRANS: Attagene TRANS-FACTORIAL HepG2 Assay for M32 Transcription Factor (Internal Marker) (AID 2282984; active = hit-call score of the fitted dose curve at least 0.9, where 1 is the maximum). The conditions noted are these: HepG2 Attagene TRANS M32 internal marker reporter. In short, it runs like this:
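HepG2 cells transiently transfected with GAL4-UAS reporter units, dosed for 24 hours. Reporter mRNA quantified by RT-PCR, 6-FAM labelling, HpaI digestion and capillary electrophoresis; internal-marker signal fitted upward relative to DMSO.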

The target of assay [18] is Myc proto-oncogene protein (Homo sapiens) (UniProt P01106). As to the kind of experiment: ATG_Myc_CIS: Attagene CIS-FACTORIAL HepG2 Assay for human Myelocytomatosis (Myc) Proto-Oncogene Transcription Factor (AID 2282990). The conditions noted are these: HepG2, Attagene cis-reporter transcription factor activity; actives raise or lower the signal. The procedure, abridged:
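Read-out: fluorescent reporter mRNA fragments resolved by capillary electrophoresis after RT-PCR. Human HepG2 liver cells carried transfected cis-element reporter units and were dosed for 24 h. Gain or loss of signal fitted relative to DMSO baseline.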

The target in assay [19] is Oxysterols receptor LXR-alpha (Homo sapiens) (UniProt Q13133). As to the kind of experiment: ATG_LXRa_TRANS: Attagene TRANS-FACTORIAL HepG2 Assay for human Liver X Receptor alpha (LXRa) (AID 2282980; active = hit-call score of the fitted dose curve at least 0.9, where 1 is the maximum). The conditions noted are these: HepG2 Attagene TRANS reporter, LXRa transactivation. The procedure, abridged: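 HepG2 cells transiently transfected with GAL4-UAS reporter units for chimeric NR-Gal4 proteins, exposed to chemicals for 24 h. Reporter mRNA quantified by RT-PCR and capillary electrophoresis; gain of signal fitted relative to DMSO.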
Sequence of Oxysterols receptor LXR-alpha (Homo sapiens) (Q13133 whole entry, looked up, the tested form may be a part): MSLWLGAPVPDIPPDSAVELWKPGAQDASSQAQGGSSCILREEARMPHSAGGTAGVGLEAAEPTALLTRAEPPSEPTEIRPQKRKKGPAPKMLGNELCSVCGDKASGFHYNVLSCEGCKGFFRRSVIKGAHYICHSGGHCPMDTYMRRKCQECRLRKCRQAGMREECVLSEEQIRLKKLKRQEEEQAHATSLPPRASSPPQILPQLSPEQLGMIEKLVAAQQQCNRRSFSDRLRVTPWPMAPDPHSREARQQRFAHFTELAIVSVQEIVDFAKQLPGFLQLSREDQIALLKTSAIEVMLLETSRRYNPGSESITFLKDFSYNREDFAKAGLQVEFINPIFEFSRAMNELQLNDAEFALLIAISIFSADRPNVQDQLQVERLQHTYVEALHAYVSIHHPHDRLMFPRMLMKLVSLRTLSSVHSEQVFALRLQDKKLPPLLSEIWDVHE

Sequence of Nuclear receptor subfamily 4 group A member 2 (Homo sapiens) (P43354 whole entry, looked up, the tested form may be a part): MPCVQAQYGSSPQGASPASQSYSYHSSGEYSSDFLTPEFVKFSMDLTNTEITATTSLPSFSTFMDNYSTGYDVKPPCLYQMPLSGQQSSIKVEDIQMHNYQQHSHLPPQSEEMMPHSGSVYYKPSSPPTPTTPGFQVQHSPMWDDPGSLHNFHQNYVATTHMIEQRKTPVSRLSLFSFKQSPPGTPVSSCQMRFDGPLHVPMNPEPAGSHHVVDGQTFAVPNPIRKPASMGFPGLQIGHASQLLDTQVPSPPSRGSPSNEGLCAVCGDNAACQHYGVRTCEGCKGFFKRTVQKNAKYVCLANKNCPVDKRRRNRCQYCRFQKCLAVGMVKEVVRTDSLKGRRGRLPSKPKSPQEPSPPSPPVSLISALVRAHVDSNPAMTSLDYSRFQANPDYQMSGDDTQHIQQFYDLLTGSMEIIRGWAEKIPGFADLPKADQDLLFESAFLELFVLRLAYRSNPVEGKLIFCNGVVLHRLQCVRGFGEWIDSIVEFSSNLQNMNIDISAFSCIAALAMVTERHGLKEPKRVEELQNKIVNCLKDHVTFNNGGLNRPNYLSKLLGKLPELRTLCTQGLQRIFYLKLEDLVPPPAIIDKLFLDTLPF
Sequence of Cellular tumor antigen p53 (Homo sapiens) (P04637 whole entry, looked up): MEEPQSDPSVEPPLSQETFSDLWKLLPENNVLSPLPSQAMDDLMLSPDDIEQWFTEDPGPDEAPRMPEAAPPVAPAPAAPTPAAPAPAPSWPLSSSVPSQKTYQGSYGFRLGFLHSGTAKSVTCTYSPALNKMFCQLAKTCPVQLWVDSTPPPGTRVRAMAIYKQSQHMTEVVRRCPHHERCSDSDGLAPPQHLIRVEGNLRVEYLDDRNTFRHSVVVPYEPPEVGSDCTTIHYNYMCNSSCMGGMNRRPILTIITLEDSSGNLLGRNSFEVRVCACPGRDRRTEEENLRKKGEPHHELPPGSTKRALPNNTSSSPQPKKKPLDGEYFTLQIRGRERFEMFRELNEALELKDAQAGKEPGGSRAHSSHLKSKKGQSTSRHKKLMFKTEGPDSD
Sequence of Nuclear respiratory factor 1 (Homo sapiens) (Q16656 whole entry, looked up): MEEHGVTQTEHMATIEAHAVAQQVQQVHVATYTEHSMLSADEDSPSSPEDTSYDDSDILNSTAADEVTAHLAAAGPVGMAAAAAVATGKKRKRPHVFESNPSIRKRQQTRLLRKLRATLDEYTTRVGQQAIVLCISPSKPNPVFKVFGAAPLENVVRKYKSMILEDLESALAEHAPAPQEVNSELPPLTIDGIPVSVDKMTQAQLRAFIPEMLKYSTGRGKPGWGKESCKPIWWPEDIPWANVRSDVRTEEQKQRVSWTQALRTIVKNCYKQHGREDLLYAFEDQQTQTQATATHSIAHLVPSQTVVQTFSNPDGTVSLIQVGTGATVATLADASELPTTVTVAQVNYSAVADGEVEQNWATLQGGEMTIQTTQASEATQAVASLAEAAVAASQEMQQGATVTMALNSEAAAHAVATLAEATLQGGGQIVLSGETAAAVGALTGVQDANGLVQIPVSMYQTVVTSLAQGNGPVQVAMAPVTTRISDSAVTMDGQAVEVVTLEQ
Sequence of Myc proto-oncogene protein (Homo sapiens) (P01106 whole entry, looked up, the tested form may be a part): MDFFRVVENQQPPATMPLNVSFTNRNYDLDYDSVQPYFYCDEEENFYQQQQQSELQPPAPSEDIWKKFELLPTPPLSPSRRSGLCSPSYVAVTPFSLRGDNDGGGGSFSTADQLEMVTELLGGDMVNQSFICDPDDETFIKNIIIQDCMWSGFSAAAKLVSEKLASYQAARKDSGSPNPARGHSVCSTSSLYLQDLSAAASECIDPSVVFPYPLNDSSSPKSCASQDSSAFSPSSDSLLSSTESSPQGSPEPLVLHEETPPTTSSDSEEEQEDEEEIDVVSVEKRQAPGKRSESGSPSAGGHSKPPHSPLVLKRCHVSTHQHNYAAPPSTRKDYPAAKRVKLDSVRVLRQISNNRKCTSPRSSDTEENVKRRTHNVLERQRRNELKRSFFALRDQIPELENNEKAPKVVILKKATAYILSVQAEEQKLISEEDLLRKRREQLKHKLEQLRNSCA
Sequence of Transcriptional activator Myb (Homo sapiens) (P10242 whole entry, looked up): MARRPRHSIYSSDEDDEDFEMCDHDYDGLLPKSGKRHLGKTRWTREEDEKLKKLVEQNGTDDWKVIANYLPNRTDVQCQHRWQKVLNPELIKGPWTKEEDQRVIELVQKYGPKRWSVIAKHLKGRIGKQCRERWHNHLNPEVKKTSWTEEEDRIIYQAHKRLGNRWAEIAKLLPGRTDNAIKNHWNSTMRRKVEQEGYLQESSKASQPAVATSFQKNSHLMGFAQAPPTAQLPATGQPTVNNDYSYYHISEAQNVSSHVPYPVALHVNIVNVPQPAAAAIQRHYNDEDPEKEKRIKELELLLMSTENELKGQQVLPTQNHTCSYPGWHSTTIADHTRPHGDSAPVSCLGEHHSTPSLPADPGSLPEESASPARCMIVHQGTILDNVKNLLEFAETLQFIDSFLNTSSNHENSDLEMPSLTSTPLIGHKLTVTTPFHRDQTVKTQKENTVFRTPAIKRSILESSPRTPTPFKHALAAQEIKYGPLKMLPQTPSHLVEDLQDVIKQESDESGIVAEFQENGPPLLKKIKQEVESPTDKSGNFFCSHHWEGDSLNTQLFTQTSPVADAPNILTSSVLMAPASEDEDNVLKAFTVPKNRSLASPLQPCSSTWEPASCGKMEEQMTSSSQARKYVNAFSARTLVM
Sequence of Glucocorticoid receptor (Homo sapiens) (P04150 whole entry, looked up, the tested form may be a part): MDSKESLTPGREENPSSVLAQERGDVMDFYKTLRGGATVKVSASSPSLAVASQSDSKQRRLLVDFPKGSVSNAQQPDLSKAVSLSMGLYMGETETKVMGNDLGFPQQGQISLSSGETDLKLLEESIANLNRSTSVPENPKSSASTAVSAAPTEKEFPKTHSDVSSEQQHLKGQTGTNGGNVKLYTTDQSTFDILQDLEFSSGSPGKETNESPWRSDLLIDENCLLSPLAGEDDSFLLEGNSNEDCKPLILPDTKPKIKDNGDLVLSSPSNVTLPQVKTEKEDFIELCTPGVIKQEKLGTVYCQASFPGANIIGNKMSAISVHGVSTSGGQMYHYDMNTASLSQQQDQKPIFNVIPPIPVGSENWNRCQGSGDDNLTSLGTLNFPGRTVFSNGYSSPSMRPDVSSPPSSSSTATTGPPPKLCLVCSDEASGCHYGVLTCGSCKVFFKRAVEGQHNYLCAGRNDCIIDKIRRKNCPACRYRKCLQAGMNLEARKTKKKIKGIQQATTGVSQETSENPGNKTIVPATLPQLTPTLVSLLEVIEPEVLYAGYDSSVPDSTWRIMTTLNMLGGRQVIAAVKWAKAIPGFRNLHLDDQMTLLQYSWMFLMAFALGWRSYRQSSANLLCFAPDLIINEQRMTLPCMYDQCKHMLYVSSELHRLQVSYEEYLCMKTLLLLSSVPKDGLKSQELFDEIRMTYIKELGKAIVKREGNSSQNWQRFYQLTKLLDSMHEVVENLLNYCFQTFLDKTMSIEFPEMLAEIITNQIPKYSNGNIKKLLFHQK

Consider `C=C(C)CN(CC)c1c([N+](=O)[O-])cc(C(F)(F)F)cc1[N+](=O)[O-]`, for which the outcome in assay [1], in assay [2], in [3], in [4], in assay [5] and in assay [6] was inactive. Moreover, the call in [7], in [8], in assay [10], in assay [11], in assay [12] and in assay [13] was inactive. Also, in assay [9], the AC50 was 4.69 µM (active).

`COCc1cnc(C2=NC(C)(C(C)C)C(=O)N2)c(C(=O)O)c1` (stereo not given): the call in assay [2], in assay [14], in assay [15], in assay [16], in assay [3] and in assay [17] was inactive. Also, the result in [4], in [5], in assay [6], in assay [7], in assay [18] and in assay [9] was inactive. Besides, the compound was classed as inactive in assay [10], in [12] and in [13].

As for `CC1(C)CCC(=Cc2ccc(Cl)cc2)C1(O)Cn1cncn1` (stereo not given), the result in [1], in assay [2], in assay [19], in assay [15], in assay [3] and in [17] was inactive. The result in assay [4], in assay [5], in assay [6], in assay [7], in assay [18] and in [11] was inactive. Also, the result in assay [12] and in assay [13] was inactive. For the same compound, the values for the concentration at half-maximal activity (AC50) in assay [9] and in [10] were 3.91 µM (active) and 13.3 µM (active), respectively.

For the compound `CCCC(=NOCC)C1=C(O)CC(CC(C)SCC)CC1=O` (stereo not given), the compound was classed as inactive in [2], in assay [19], in assay [15], in assay [16], in [17] and in [4]. For the same compound, the result in assay [5], in [6], in assay [7], in assay [18], in assay [8] and in [9] was inactive. For the same compound, the compound was classed as inactive in assay [10], in assay [11], in [12] and in assay [13].
